Sfp PPTase inh: Sfp phosphopantetheinyl transferase inhibition | 310,000 tested, 3.5% active | Potency, µM, actives largely listed as inhibitors | Biochemical Sfp PPTase activity, qHTS;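 also: the enzyme is Sfp with the accession as filed and its product quenches rhodamine fluorescence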
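Buffer: 50 mM Hepes-Na pH 7.6, 10 mM MgCl2, 0.01% Nonidet P-40, 0.01% BSA. Enzyme 15 nM, pre-exposed to compound 15 min; substrates then added and fluorescence change tracked over 30 min.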
JMJD2A Tudor: inhibitors of human JMJD2A Tudor domain; O75164; AlphaScreen JMJD2A-Tudor / H3K4me3 peptide binding; Potency, µM (series often up to 114 µM), hits mostly inhibitors; 390,000 tested, 4.4% active; AID 504339; also: nearly all actives have a fitted effect of over 50% in size
BAZ2B inh: inhibitors of human BAZ2B bromodomain | Potency, µM (top dose mostly 114 µM), usual class: inhibitors | AID 504333 | 360,000 tested, 4.4% active | Q9UIF8 | AlphaScreen BAZ2B-H3K14Ac peptide displacement; also: nearly all actives have a fitted effect of over 60% in size
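AlphaScreen luminescence quantifies BAZ2B engagement of H3K14Ac peptide; the protein and biotinylated peptide are both at 50 nM final, buffer PBS pH 7.4 with 0.01% Tween-20, all steps at room temperature.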
G9a inh: G9a (human) methyltransferase inhibition | 350,000 tested, 8.8% active | Potency, µM (doses to about 102 µM), most hits filed as inhibitors | G9a H3K9 monomethylation, AlphaScreen, 2 h; also: nearly all actives have a fitted effect of over 75% in size
Target sequence (Q96KQ7 913-1193 limits assumed): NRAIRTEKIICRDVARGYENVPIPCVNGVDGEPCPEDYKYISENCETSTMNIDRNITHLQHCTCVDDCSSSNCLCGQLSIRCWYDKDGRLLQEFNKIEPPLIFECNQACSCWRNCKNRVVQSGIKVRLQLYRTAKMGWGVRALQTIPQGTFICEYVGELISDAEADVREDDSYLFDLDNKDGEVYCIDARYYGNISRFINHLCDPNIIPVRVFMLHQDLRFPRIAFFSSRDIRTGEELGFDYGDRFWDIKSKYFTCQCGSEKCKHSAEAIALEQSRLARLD
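Compounds were preincubated with 20 nM G9a for 15 min, after which biotinylated H3K9 peptide (500 nM) and SAM (20 uM) started a 2 h room-temperature reaction. Monomethylated product was quantified by antibody-based AlphaScreen chemiluminescence.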
L3MBTL1 block: blocks human L3MBTL1; Q9Y468; AlphaScreen L3MBTL1–H3K9me1 peptide binding; Potency, µM (series often up to 57.1 µM), hits mostly inhibitors; 230,000 tested, 0.66% active; AID 485360; also: nearly all actives have a fitted effect of over 60% in size
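Displacement of a biotinylated histone H3(1-15) peptide monomethylated at Lys9 (75 nM) from L3MBTL1 (50 nM) was measured by AlphaScreen after a 30 min room-temperature compound incubation; cefsulodin titration served as intraplate control.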
HP1b chromo inh: blocks HP1-beta chromodomain binding to methylated histone tails. P83916. AlphaScreen HP1-beta / biotin-H3K9me3 peptide binding. Potency, µM (series often up to 114 µM), hits mostly inhibitors. 390,000 tested, 0.56% active. AID 540317; also: nearly all actives have a fitted effect of over 70% in size
Target sequence (P83916 whole entry, looked up): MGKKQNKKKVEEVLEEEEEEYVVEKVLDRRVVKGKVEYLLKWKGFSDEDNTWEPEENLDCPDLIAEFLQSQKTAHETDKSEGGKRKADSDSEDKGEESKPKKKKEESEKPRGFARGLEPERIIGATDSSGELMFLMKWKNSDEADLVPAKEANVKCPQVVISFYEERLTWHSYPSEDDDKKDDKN
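HP1-beta protein (50 nM final) preincubated 30 min at room temperature with biotinylated H3(1-18)K9me3 peptide (50 nM) in PBS pH 7.4, 0.01% Tween-20, then compound added for 30 min. AlphaScreen streptavidin donor/nickel chelate acceptor beads (10 ug/mL final), 30 min dark, luminescence read.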
A number is an active result; [ ] = another dose, or the depositor's remark. Shown are actives, neighbours in structure and some others; about 12% of the full set was active somewhere. Calls follow the shape of the dose curve; as a rule, active = well fitted curve in the direction sought with a large enough effect; inconclusive = small, poorly fitted or top-dose-only effect, or another doubt; inactive = no such curve, though single readings can be large; an effect the other way counts as inactive or inconclusive.

What do the screens show for `CCC1Nc2ncnc(N3CCN(c4ccccc4)CC3)c2N(Cc2ccc(C)cc2)C1=O` (stereo not drawn)?
JMJD2A Tudor: 56.2µM; BAZ2B inh: inconclusive; G9a inh: inconclusive; L3MBTL1 block: inactive; HP1b chromo inh: inactive

Results for Cc1ccc(CN=c2c([N+](=O)[O-])nn(-c3ccc(Cl)cc3)n2O)cc1 ?
Sfp PPTase inh: inconclusive; JMJD2A Tudor: inconclusive; BAZ2B inh: inconclusive; G9a inh: 50.1µM; L3MBTL1 block: inactive; HP1b chromo inh: inconclusive

What do the screens show for `Cc1ccc[n+](C(C)C(=O)Nc2ccc(C)c(C)c2)c1` (stereo not drawn)?
Sfp PPTase inh: inactive; JMJD2A Tudor: inactive; BAZ2B inh: inconclusive; G9a inh: inactive; L3MBTL1 block: inactive; HP1b chromo inh: inactive

What do the screens show for `Cc1cc(C)c2sc(N(CCCN(C)C)C(=O)c3ccc(Br)s3)nc2c1`?
Sfp PPTase inh: inactive; JMJD2A Tudor: inconclusive; BAZ2B inh: 50µM; G9a inh: inconclusive; L3MBTL1 block: inactive; HP1b chromo inh: inactive

What do the screens show for `S=C(NCc1ccco1)N1CCN(C/C=C/c2ccccc2)CC1`?
Sfp PPTase inh: 79.4µM; JMJD2A Tudor: inconclusive; BAZ2B inh: inconclusive; L3MBTL1 block: inactive; HP1b chromo inh: inactive

What do the screens show for `CCOC(=O)c1c(S(=O)(=O)N2CCCC(C(=O)Nc3ccc(C)cc3C)C2)c(C)n(CC)c1C` (stereo not drawn)?
JMJD2A Tudor: inactive; BAZ2B inh: inactive; G9a inh: inactive; HP1b chromo inh: inactive

Results for c1ccc2c(-c3nc(-c4ccncc4)no3)cccc2c1 ?
Sfp PPTase inh: 10µM; JMJD2A Tudor: inactive; BAZ2B inh: inactive; G9a inh: inactive[12.7 µM]; L3MBTL1 block: inactive; HP1b chromo inh: inactive

How did COc1ccc(N2C(N)=C(C#N)C(c3cccnc3)C3=C2CC(C)(C)CC3=O)cc1 (stereo not drawn) do in these assays?
Sfp PPTase inh: inactive; JMJD2A Tudor: inactive; BAZ2B inh: inactive; G9a inh: 11µM; L3MBTL1 block: inactive; HP1b chromo inh: inactive

Results for CCC(c1nnnn1Cc1ccco1)N1CCN(C(=O)c2ccco2)CC1 (stereo not drawn) ?
Sfp PPTase inh: inactive; JMJD2A Tudor: inconclusive; BAZ2B inh: inconclusive; G9a inh: inactive; L3MBTL1 block: inactive; HP1b chromo inh: inactive

Results for CS(=O)(=O)NN1C(=O)c2ccccc2NC1c1cccs1 (stereo not drawn) ?
Sfp PPTase inh: inactive; JMJD2A Tudor: 3.5µM; BAZ2B inh: inactive; G9a inh: inactive; HP1b chromo inh: inactive

How did O=C(Nc1ccc(Cl)cc1)OCCN1CCOCC1 do in these assays?
JMJD2A Tudor: inactive; HP1b chromo inh: inactive

What do the screens show for `CC(NC(=O)C1CCN(S(=O)(=O)c2ccc3nc4c(c(C(=O)O)c3c2)CCCC4)CC1)c1ccccc1` (stereo not drawn)?
Sfp PPTase inh: inactive; JMJD2A Tudor: inactive; BAZ2B inh: inactive; G9a inh: 40µM; HP1b chromo inh: inactive

Results for CCCCCCCC/C=C\CCCCCCCC(=O)N[C@@H](CO)Cc1ccc(O)cc1 ?
Sfp PPTase inh: inactive

How did CCCCCCC(=O)Nc1nc(C)c(-c2csc(Nc3ccc(Cl)cc3)n2)s1 do in these assays?
Sfp PPTase inh: inactive; JMJD2A Tudor: inconclusive; BAZ2B inh: inconclusive; G9a inh: inconclusive; L3MBTL1 block: inactive; HP1b chromo inh: inconclusive

What do the screens show for `CCCCNC(=O)Cn1c(=O)cc(C)c2c(C)nn(-c3ccc(CC)cc3)c21`?
JMJD2A Tudor: inactive; BAZ2B inh: inactive; G9a inh: inactive; HP1b chromo inh: inactive

Results for Cc1ccc2nc(NNC(=O)c3ccc(S(=O)(=O)N4CCc5ccccc5C4)cc3)sc2c1 ?
Sfp PPTase inh: inactive; JMJD2A Tudor: inconclusive; BAZ2B inh: 4.5µM; G9a inh: inactive; L3MBTL1 block: inconclusive; HP1b chromo inh: inactive

What do the screens show for `COc1ccc(N2CCN(C(=O)COc3cccc4ccccc34)CC2)cc1`?
Sfp PPTase inh: inactive; JMJD2A Tudor: 31.6µM; BAZ2B inh: 11.2µM; HP1b chromo inh: inconclusive

Results for Cc1ccccc1C(=O)Nc1nc2nc(C)c(C)c(=O)n2[nH]1 ?
JMJD2A Tudor: inactive; BAZ2B inh: inactive; G9a inh: inactive; HP1b chromo inh: inactive

How did COc1ccc(-n2cc(-c3ccccc3)c3c(N4CCN(CCO)CC4)ncnc32)cc1 do in these assays?
Sfp PPTase inh: inconclusive; JMJD2A Tudor: inconclusive; BAZ2B inh: inconclusive; G9a inh: 50µM; L3MBTL1 block: inactive; HP1b chromo inh: inactive

How did CCn1nnnc1NC(=O)c1cc(OC)c(OC)c(OC)c1 do in these assays?
Sfp PPTase inh: inactive; JMJD2A Tudor: 79.4µM; BAZ2B inh: inactive; G9a inh: inactive; L3MBTL1 block: inactive; HP1b chromo inh: inactive

Results for O=C1c2cccc(Sc3ccccc3)c2C(=O)c2c(Sc3ccccc3)cccc21 ?
Sfp PPTase inh: inactive; JMJD2A Tudor: 3.2µM; BAZ2B inh: 16µM; G9a inh: 1µM; L3MBTL1 block: inactive; HP1b chromo inh: 7.9µM

How did COc1cccc(C2=CC(c3ccc(N(C)C)cc3)n3ncnc3N2)c1 (stereo not drawn) do in these assays?
Sfp PPTase inh: inconclusive; BAZ2B inh: inactive; G9a inh: 40µM; L3MBTL1 block: inactive

Results for COc1ccc(NC2CCCN(C(=O)c3cc4ncccn4n3)C2)cc1 (stereo not drawn) ?
Sfp PPTase inh: inactive; JMJD2A Tudor: inactive; BAZ2B inh: inactive; G9a inh: 35µM; HP1b chromo inh: inactive

Results for COc1ccc(CN2C(=O)c3cccnc3C2=O)cc1S(=O)(=O)NCc1ccc(C)cc1 ?
Sfp PPTase inh: inactive; JMJD2A Tudor: inactive; BAZ2B inh: 79µM; G9a inh: inactive; HP1b chromo inh: inactive

What do the screens show for `CC(=O)c1ccc(NC(=O)c2nc(-c3ccccc3)n(-c3ccccc3Cl)n2)cc1`?
JMJD2A Tudor: inactive; BAZ2B inh: inactive; G9a inh: inactive; HP1b chromo inh: inactive

How did O/N=C1\CCSc2ccc(F)cc21 do in these assays?
Sfp PPTase inh: inactive; JMJD2A Tudor: inactive; BAZ2B inh: inactive; L3MBTL1 block: inactive; HP1b chromo inh: inactive

What do the screens show for `Cc1ccc2sc(C)[n+](CCC(C)S(=O)(=O)[O-])c2c1` (stereo not drawn)?
Sfp PPTase inh: 40µM; JMJD2A Tudor: inactive; BAZ2B inh: inactive; G9a inh: inactive; L3MBTL1 block: inactive; HP1b chromo inh: inactive

How did CCOC(=O)c1ccccc1NC(=O)Nc1cc2c(cc1N1CCCC1)n(C)c(=O)n2C do in these assays?
JMJD2A Tudor: inconclusive; BAZ2B inh: 50µM; G9a inh: inconclusive; HP1b chromo inh: inactive

How did Cc1ccc(NC(=S)N2CCN(S(=O)(=O)c3ccc(C)cc3)CC2)cc1 do in these assays?
Sfp PPTase inh: inactive; JMJD2A Tudor: inactive; BAZ2B inh: inactive; G9a inh: inactive; HP1b chromo inh: inactive

What do the screens show for `O=C(c1ccc2c(c1)N(Cc1ccc(Cl)cc1)C(=O)c1ccccc1S2(=O)=O)N1CCCCCC1`?
JMJD2A Tudor: inactive; BAZ2B inh: inactive; G9a inh: inactive; HP1b chromo inh: inactive

From PubChem BioAssay
